Laboratory results from PubChem BioAssay (NCI).
This is part of a sample that, as a whole, favours compounds with a hit. Of some 83,000 tested, about 20% had one in any assay.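 Compound tested at a single concentration for 48 hours in 96-well plates; a percent growth value below 10 was scored as active.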 Active and inactive are the calls of the source.

What follows are compounds tested on HL-60(TB) leukemia (assay: NCI-60 one-dose screen, 48 h (100 = growth as untreated, 0 = no growth, -100 = all killed)). Details: 10 µM unless noted.

Structure (SMILES) | growth
C#C[C@]1(O)CC[C@H]2[C@@H]3CC=C4c5sc(Nc6ccc(OC)nc6)nc5CC[C@]4(C)[C@H]3CC[C@@]21C | 10.1% (inactive)
C=C1CC[C@H]2[C@@](C)(CCC3OC(c4ccc(OCc5cn(C6CC(OC(C)=O)C(OC(C)=O)C(COC(C)=O)O6)nn5)cc4)OC[C@]32C)[C@@H]1/C=C/C1=CCOC1=O (stereo partly drawn) | 56.2% (inactive)
CN1CCN(c2ccc(/C=N/n3cnc4oc(-c5ccccc5)cc4c3=N)cc2)CC1 | 121% (inactive)
